# Test results: PubChem BioAssay AID504465 (National Center for Advancing Translational Sciences (NCATS), 2011)
# Among all 2,100 compounds or so, about 210 (10%) were called active. Roughly 53% stayed inconclusive and do not appear here. Calls follow the shape of the dose curve; as a rule, active = well fitted inhibition curve with a large enough effect; inconclusive = small, poorly fitted or top-dose-only effect, or effect the other way; inactive = no such curve, though single readings can be large or run the other way. The list shows a part of the results. Entries that show only a call come without a potency.
# Experiment: IN Cell qHTS Assay for Inhibitors of the mTORC1 Signaling Pathway in MEF (Tsc2-/-, p53-/-) Cells: Sytravon; also: nearly all actives have a fitted effect of over 60% in size
# Details: phospho-rpS6 immunofluorescence, 24 h; series mostly up to 38.3 µM
# How it was run: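 Immunofluorescence of rpS6 phosphorylation (Ser235/236) in mouse embryonic fibroblasts lacking Tsc2 and p53, after 24 h compound exposure; Hoechst-normalized signal imaged, each well scored as % active cells relative to rapamycin (7.5 nM) and DMSO controls.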
# Potency is read from the fitted curve at half-maximal effect.
row,Compound,Potency
1,COc1cc(NC(=O)Cn2nc(C(F)(F)F)c3c2CCCC3)c(OC)cc1Cl,inactive
2,Cc1cccc(OCc2ccc(-c3nc(C#N)c(NCCN(C)C)o3)o2)c1,5.85 µM (active)
3,COc1cc2c(cc1OC)n(CC(=O)Nc1ccc(C)cc1C)c(=O)n1nc(-c3ccccc3)nc21,inactive
4,CS(=O)(=O)c1ncc(Cl)c(C(=O)N2CCN(c3cccc(Cl)c3)CC2)n1,0.521 µM (active)
5,COc1ccc(C(=O)CC2(O)C(=O)N(Cc3cccc(C(F)(F)F)c3)c3ccccc32)cc1 (stereo unspecified),4.65 µM (active)
6,CCOc1ccc(NC(=O)Cn2c(=O)cc(C)c3c(C)nn(C)c32)cc1,inactive
7,COc1cc2c(cc1OC)n(CC(=O)c1ccc(F)cc1)c(=O)n1nc(CCn3nc(C)cc3C)nc21,inactive
8,CCC1CCCCN1CCCNC(=O)c1c(C)oc2ncn(CC(C)C)c(=O)c12 (stereo unspecified),inactive
9,Cc1cc(C)c(NC(=O)c2sc3nc(C)cc(C)c3c2NC(=O)c2ccccc2)c(C)c1,inactive
10,Cc1ccc(-c2csc(-c3cc4c([nH]c3=O)CC(c3ccccc3)CC4=O)n2)cc1 (stereo unspecified),inactive
11,COc1ccc(-c2ccc(CCC(=O)O)n2-c2ccccc2O)cc1,inactive
12,COc1ccccc1Nc1cc(C(=O)NCCCN(C)C2CCCCC2)c2ccccc2n1,1.65 µM (active)
13,COc1cc(C2CC(=O)Nc3cc4c(cc32)OCCO4)cc(OC)c1O (stereo unspecified),inactive
14,COc1ccc(-n2c(=O)c3ccc(C(=O)NCc4ccc(C)cc4)cc3n(CC(=O)Nc3ccc(F)cc3)c2=O)cc1,14.7 µM (active)
15,CC(C)c1ccc(NC(=O)CSC2=Nc3ccccc3C3=NC(CCC(=O)NCc4ccc(F)cc4)C(=O)N23)cc1 (stereo unspecified),inactive
16,CCOC(=O)Cn1c(=O)n(-c2ccccc2OC)c2nc(-c3ccccc3F)nc(C(N)=O)c21,inactive
17,Fc1ccc(-c2csc(=Nc3cccc(C(F)(F)F)c3)n2Cc2ccc3c(c2)OCO3)cc1,inactive
18,COc1ccc(C(=O)NC(c2ccccc2Cl)c2cc(Cl)c3cccnc3c2O)cc1 (stereo unspecified),inactive
19,CCCCOC(=O)c1ccc(NC(=O)Cc2coc3ccc(C(C)C)cc23)cc1,inactive
20,Cc1ccc(-c2nc(N3CCCC(C)C3)c3ccccc3n2)cc1 (stereo unspecified),inactive
21,CC(C)CC(=O)Nc1cc(-c2ccccc2F)nn1-c1ccccc1,inactive
22,CCOC(=O)c1nc(Nc2ccc(C(=O)OC(C)C)cc2)c2ccccc2n1,inactive
23,COc1cccc(-c2nnc3sc(CN4CCCCC4)cn23)c1,14.7 µM (active)

row,Compound,Potency
1,O=C1c2[nH]nc(-c3ccccc3O)c2C(c2ccc(Cl)cc2)N1CCc1ccccc1 (stereo unspecified),inactive
2,CCOC(=O)c1c(C)oc2ncnc(N3CCN(c4cccc(Cl)c4)CC3)c12,inactive
3,COc1ccc(CC(=O)Nc2sc3c(c2C(=O)Nc2ccccc2)CCCCC3)cc1,9.27 µM (active)
4,CCC1CCc2nc3sc(C(=O)Nc4ccc(F)c(F)c4)c(N)c3cc2C1 (stereo unspecified),5.85 µM (active)
5,CC(=O)c1ccc(N2CCN(S(=O)(=O)c3ccc(-c4coc(C)n4)cc3)CC2)cc1,inactive
6,COc1ccc(C2(Nc3cccc(C(=O)O)c3C)C(=O)c3ccccc3C2=O)cc1,inactive
7,Nc1c(C(=O)c2ccc(F)cc2)sc(Nc2ccccc2F)c1S(=O)(=O)c1ccc(Br)cc1,inactive
8,COc1ccc(C)cc1Nc1c2c(nc3ccccc13)CCC2,7.36 µM (active)
9,CCCS(=O)(=O)c1ncc(Cl)c(C(=O)N2CCN(c3ccc(OC)cc3)CC2)n1,inactive
10,CC(C)CN(CC(C)C)S(=O)(=O)c1ccc(C(=O)Nc2sc3c(c2C(N)=O)CC(C)(C)NC3(C)C)cc1,inactive
11,Cc1ccc(NC(=O)CCNS(=O)(=O)c2cccc3nonc23)cc1Cl,inactive
12,CC1=C(C(=O)Nc2ccccc2)C(c2cccnc2)n2nc(SCc3ccccc3F)nc2N1 (stereo unspecified),inactive
13,COc1ccc(C2C(C(=O)Nc3ccccc3)=C(C)Nc3nc(-c4ccc(Cl)cc4)nn32)cc1 (stereo unspecified),13.1 µM (active)
14,Cc1ccc(NC(=O)N2CC3CCCN3c3ccccc32)cc1Cl (stereo unspecified),inactive
15,CCOC(=O)Cn1c(=O)n(C2CCCCC2)c2nc(-c3cccc(C)c3)nc(C(N)=O)c21,inactive
16,CCC(=O)Nc1cc(-c2nc3cc(C)cc(C)c3o2)ccc1C,inactive
17,Cc1cccc(NS(=O)(=O)c2ccc3[nH]c4c(c3c2)CCCCCC4)c1,inactive
18,CC1=C(C(=O)Nc2ccccc2C)C(c2cccs2)n2nc(SCc3ccccc3)nc2N1 (stereo unspecified),inactive
19,CCC1=Nc2cc(C(=O)NCc3ccccc3Cl)ccc2Sc2ccc(C)cc21,inactive
20,CC(=O)c1c(C)oc2ccc(N(C(=O)c3ccncc3)S(=O)(=O)c3ccc(F)cc3C)cc12,inactive
21,CCOC(=O)c1c(NC(=O)c2ccc(S(=O)(=O)N3CCCC(C)C3)cc2)sc2c1CC(C)(C)NC2(C)C (stereo unspecified),inactive
22,CCOC(=O)c1c(C)oc2nc(C)nc(NCc3ccc(Cl)cc3)c12,inactive
23,Fc1ccc(Nc2nc(Nc3ccc(F)cc3)nc(N3CCOCC3)n2)cc1,0.521 µM (active)

row,Compound,Potency
1,CCNC(=O)c1c(NC(=O)c2nc(S(=O)(=O)CC)ncc2Cl)sc2c1CCCC2,2.07 µM (active)
2,CCOc1ccc(OCC)c(NS(=O)(=O)c2ccc(-c3coc(C)n3)cc2)c1,inactive
3,Cc1cccc(OCC(=O)N(Cc2ccc(C(C)(C)C)cc2)Cc2ccco2)c1,inactive
4,CCN(c1ccccc1)S(=O)(=O)c1ccc(NC(=O)c2nc(S(C)(=O)=O)ncc2Cl)cc1,2.07 µM (active)
5,CC(C)COc1ccc(C(=O)NCC2(N3CCN(C)CC3)CCCCC2)cc1,16.5 µM (active)
6,CCC1=Nc2cc(C(=O)NCC(C)c3ccccc3)ccc2Sc2ccc(C)cc21 (stereo unspecified),inactive
7,Cc1ccc2nc3c(cc(C(=O)NC4CCCCC4)c(=N)n3C(C)C)c(=O)n2c1,inactive
8,CCc1c(C)nc2nncn2c1NCc1ccc(Cl)cc1,inactive
9,COc1ccc(C)cc1NC(=O)C(NS(=O)(=O)c1cccs1)c1ccccc1 (stereo unspecified),inactive
10,CCCCN1C(=O)C(O)(CC(=O)c2ccc(CC)cc2)c2cc(Br)ccc21 (stereo unspecified),18.5 µM (active)
11,CCOc1ccc(-c2nnc(SCC(=O)Nc3cccc(OC)c3)nc2-c2ccc(OCC)cc2)cc1,inactive
12,Cc1c(Cl)cccc1NC(=O)NCc1c(-n2cccc2)sc2c1CCCC2,inactive
13,Cc1ccc(C)c(NC(=O)Cn2cc(C(=O)c3cccs3)c3ccccc32)c1,inactive
14,CCCS(=O)(=O)N1CC(=O)N(c2ccccc2F)C(C)(C(=O)NC2CCCCCC2)C1 (stereo unspecified),inactive
15,CCc1ccc2c(c1)-c1ccccc1S(=O)(=O)N2CC(=O)N1CCC(C)CC1,inactive
16,CCCC1=Nc2cc(C(=O)NCCc3ccccc3)ccc2Sc2ccc(C)cc21,inactive
17,CCCCN(CCCC)CCCNC(=O)c1cc(-c2ccc(Cl)s2)nc2ccccc12,inactive
18,CCN1C(=O)C(O)(c2c(C)[nH]c3ccccc23)c2ccccc21 (stereo unspecified),inactive
19,CCCCOc1cccc(C2c3c(-c4cc(C)ccc4O)n[nH]c3C(=O)N2CCOC)c1 (stereo unspecified),inactive
20,CCCS(=O)(=O)c1c(S(=O)(=O)CCC)c2cc(C(C)(C)C)ccn2c1C(=O)c1ccc(OC)c(OC)c1,0.147 µM (active)
21,O=C(c1cc(-c2cccc(Cl)c2)on1)N1CCN(c2ccccc2)CC1,inactive
22,O=C(CSCc1ccc(F)cc1)N1CCc2c([nH]c3ccccc23)C1c1ccc(Cl)cc1 (stereo unspecified),inactive
23,CCOC(=O)c1c(NC(=O)c2ccc(S(=O)(=O)N3CCC(C)CC3)cc2)sc2c1CCN(C)C2,inactive

row,Compound,Potency
1,CCCCS(=O)(=O)c1oc(-c2ccc(F)cc2)nc1S(=O)(=O)c1ccccc1,4.14 µM (active)
2,O=C(CC1(O)C(=O)N(CCc2ccccc2)c2ccc(Br)cc21)c1ccccc1O (stereo unspecified),20.7 µM (active)
3,COc1ccc(C(=O)Nc2cccc(-c3cn4ccsc4n3)c2)cc1OC,inactive
4,CCCOC(=O)c1cccc(NC(=O)c2c(-c3ccccc3Cl)noc2C)c1,inactive
5,CCc1ccc(NC(=O)C2CCCN(S(=O)(=O)c3c(C)noc3/C=C/N(C)C)C2)cc1 (stereo unspecified),inactive
6,CCC1CCCCN1C(=O)CSc1n[nH]c(-c2ccccc2)n1 (stereo unspecified),inactive
7,CCC(C(=O)Nc1cc(-c2nc3cccnc3s2)ccc1C)c1ccccc1 (stereo unspecified),inactive
8,Cc1ccc(S(=O)(=O)N2CCc3cc(C(=O)Nc4ccc(C(F)(F)F)cc4)ccc32)cc1,inactive
9,COCCn1c(=N)c(C(=O)NCc2ccco2)cc2c(=O)n3cc(C)ccc3nc21,13.1 µM (active)
10,CCCS(=O)(=O)c1ncc(Cl)c(C(=O)Nc2c(C(=O)Nc3ccccc3)oc3ccccc23)n1,2.07 µM (active)
11,Clc1ccc(-n2ncc3c(NC4CCCC4)ncnc32)cc1,inactive
12,O=C(Nc1ccc(Cl)cc1F)c1cc(S(=O)(=O)NC2CCCCCC2)ccc1F,inactive
13,COc1ccc2c(c1)CC(C(=O)Nc1cc(Cl)ccc1C)CO2 (stereo unspecified),inactive
14,COc1ccc(NC(=O)CCS(=O)(=O)c2nc(-c3cccs3)cc(C(F)(F)F)n2)cc1,inactive
15,CC(=O)N1c2ccc(S(=O)(=O)NCC3CCC(C(=O)Nc4cccc(F)c4)CC3)cc2CC1C (stereo unspecified),inactive
16,O=C(Nc1ccc(Br)cc1)c1ccc(F)c(S(=O)(=O)N2CCc3ccccc32)c1,inactive
17,CCCc1nn2c(=O)cc(COC(=O)c3cccc(NC(=O)c4ccc(OCC)cc4)c3)nc2s1,inactive
18,CC(C)c1ccc(NC(=O)c2ccc(F)c(S(=O)(=O)N3CCN(c4ccccc4F)CC3)c2)cc1,inactive
19,CCOc1ccc(NC(=O)CSc2c3c(nc4ccccc24)CCCC3)cc1,inactive
20,Cc1ccc(-n2cnc3cc(C(=O)NCCC4=CCCCC4)ccc32)cc1Cl,inactive
21,CCCN(CCC)CCCNC(=O)c1cc2c(-c3ccc(Cl)cc3)nn(C)c2s1,2.61 µM (active)
22,c1ccc(N2CCN(c3ncnc4c3nc3n4CCCCC3)CC2)cc1,inactive
